The values that follow come from PubChem BioAssay (EPA / NIEHS).

Where “and” joins values, the source holds several entries; their conditions need not be identical. Equal values may be shown once. Inconclusive results are not listed. Some compounds were tested as several samples or in several runs, with calls that do not always agree. Calls of active or inactive are those of the source. Rule for the calls, unless noted: active = hit-call score of the fitted dose curve at least 0.9, where 1 is the maximum; inactive = score below 0.9.

Assay [1] addresses human RAR-related Orphan Receptor beta (RORb), RORB (gene 6096) (UniProt Q92753). Nature of the assay: ATG_RORb_TRANS: Attagene TRANS-FACTORIAL HepG2 Assay for human RAR-related Orphan Receptor beta (RORb) (AID 2283010; active = hit-call score of the fitted dose curve at least 0.9, where 1 is the maximum). The essentials:
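Multiplexed transcription-factor reporter assay: HepG2 cells transiently carrying NR-Gal4/GAL4-UAS constructs, 24 h treatment, mRNA quantified by RT-PCR plus capillary electrophoresis fluorescence; activity scored as induction over DMSO.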

Assay [2] deals with human RAR-related Orphan Receptor gamma (RORg), RORC (gene 6097) (UniProt P51449). Nature of the assay: ATG_RORg_TRANS: Attagene TRANS-FACTORIAL HepG2 Assay for human RAR-related Orphan Receptor gamma (RORg) (AID 2283011; active = hit-call score of the fitted dose curve at least 0.9, where 1 is the maximum). The essentials:
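First, HepG2 liver cells were transfected with GAL4-UAS-driven reporter constructs and the RORg-Gal4 fusion. Next, they were treated with chemical for 24 h. Finally, reporter mRNA was quantified by RT-PCR and capillary electrophoresis, with upward activity fitted against DMSO.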

Assay [3] deals with Retinoic acid receptor RXR-alpha (Homo sapiens) (UniProt P19793). Nature of the assay: ATG_RXRa_TRANS: Attagene TRANS-FACTORIAL HepG2 Assay for human Retinoid X Receptor alpha (RXRa) (AID 2283012; active = hit-call score of the fitted dose curve at least 0.9, where 1 is the maximum). In a few lines:
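Chimeric NR-GAL4 trans-activation in HepG2, 24 h treatment; reporter transcripts quantified by fluorescence on capillary electrophoresis, analysed for upward change from DMSO.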

For assay [4], the target named is human Thyroid Receptor alpha (THRa1), THRA (gene 7067) (UniProt P10827). Kind of assay: ATG_THRa1_TRANS: Attagene TRANS-FACTORIAL HepG2 Assay for human Thyroid Receptor alpha (THRa1) (AID 2283014; active = hit-call score of the fitted dose curve at least 0.9, where 1 is the maximum). The essentials: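 Reporter transcript induction, read by capillary electrophoresis of 6-FAM-labelled RT-PCR products, reflects activity of a transfected THRa1-Gal4 fusion in HepG2 liver cells. Cells were dosed for 24 h; activity was fitted in the positive direction against DMSO.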
Sequence of human Thyroid Receptor alpha (THRa1), THRA (gene 7067) (P10827 whole entry, looked up, the tested form may be a part): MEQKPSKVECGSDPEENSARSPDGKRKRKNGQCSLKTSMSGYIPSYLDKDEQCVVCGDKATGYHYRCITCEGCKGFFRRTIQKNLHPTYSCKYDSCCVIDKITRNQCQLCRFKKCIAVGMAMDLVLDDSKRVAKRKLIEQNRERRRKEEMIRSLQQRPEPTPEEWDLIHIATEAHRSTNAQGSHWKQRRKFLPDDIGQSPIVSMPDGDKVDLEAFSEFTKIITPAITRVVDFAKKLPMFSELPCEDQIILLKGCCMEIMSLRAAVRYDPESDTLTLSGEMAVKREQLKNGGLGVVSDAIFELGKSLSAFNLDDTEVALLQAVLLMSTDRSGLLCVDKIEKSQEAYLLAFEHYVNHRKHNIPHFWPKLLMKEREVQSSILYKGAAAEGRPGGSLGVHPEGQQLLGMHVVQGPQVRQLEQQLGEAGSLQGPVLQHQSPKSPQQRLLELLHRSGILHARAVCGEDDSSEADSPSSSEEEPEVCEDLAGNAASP

Assay [5] has as its target human Retinoid X Receptor beta (RXRb), RXRB (gene 6257) (UniProt P28702). Nature of the assay: ATG_RXRb_TRANS: Attagene TRANS-FACTORIAL HepG2 Assay for human Retinoid X Receptor beta (RXRb) (AID 2283013; active = hit-call score of the fitted dose curve at least 0.9, where 1 is the maximum). In a few lines:
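After a 24 h incubation with test chemical, transfected HepG2 cells carrying NR-Gal4 fusions and GAL4-UAS reporter transcription units yield RNA whose reporter cDNA is FAM-labelled, HpaI-cut and sized by capillary electrophoresis; increases over DMSO are scored.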

Read-out in assay [6]: E-selectin (Homo sapiens) (UniProt P16581)
Kind of assay: BSK_3C_Eselectin: BioMAP Diversity Plus: 3C Assay for Eselectin Biomarker Activity (AID 2283015).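 For outcome: cell surface E-selectin protein quantified by ELISA 24 h after dosing.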 Conditions: primary human endothelial cells (HUVEC); actives raise or lower the signal. The essentials:
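ELISA read-out of E-selectin on endothelial monolayers after 24 h chemical treatment. Human umbilical vein primary cells served as the system, with DMSO defining baseline activity for bidirectional fitting.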

Read-out in assay [7]: Interleukin-1 alpha (IL1a), IL1A (gene 3552)
Nature of the assay: BSK_BE3C_IL1a: BioMAP Diversity Plus: BE3C Assay for Interleukin-1 alpha (IL1a) Biomarker Activity (AID 2283016). Conditions: primary human bronchial epithelial cells; actives raise or lower the signal. The essentials: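 Measured in human lung primary bronchial epithelial cells: IL-1a by ELISA at 24 h after dosing, with bidirectional fitting against DMSO.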

Read-out in assay [8]: Monocyte Chemoattractant Protein-1 (MCP1), CCL2 (gene 6347)
Nature of the assay: BSK_3C_MCP1: BioMAP Diversity Plus: 3C Assay for Monocyte Chemoattractant Protein-1 (MCP1) Biomarker Activity (AID 2283017). Conditions: primary human endothelial cells (HUVEC); actives raise or lower the signal. The essentials:
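ELISA read-out of MCP-1 from human umbilical vein endothelial cell cultures harvested 24 h post-dosing. Gain or loss of signal was fitted relative to DMSO.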

Read-out in assay [9]: Monocyte Chemoattractant Protein-1 (MCP1), CCL2 (gene 6347)
Nature of the assay: BSK_4H_MCP1: BioMAP Diversity Plus: 4H Assay for Monocyte Chemoattractant Protein-1 (MCP1) Biomarker Activity (AID 2283018). The note with it: primary human endothelial cells (HUVEC); actives raise or lower the signal. In a few lines:
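Primary human umbilical vein endothelium is exposed to chemical for 24 h before MCP-1 is assayed by ELISA. Concentration-response fitted bidirectionally relative to DMSO.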

Read-out in assay [10]: Human Leukocyte Antigen - DR isotype (HLADR), HLA-DRA (gene 3122)
Nature of the assay: BSK_3C_HLADR: BioMAP Diversity Plus: 3C Assay for Human Leukocyte Antigen - DR isotype (HLADR) Biomarker Activity (AID 2283019). Conditions: primary human endothelial cells (HUVEC); actives raise or lower the signal. In a few lines: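 ELISA readout of surface HLA-DR on human umbilical vein endothelium, taken 24 h after chemical treatment. Gain- and loss-of-signal were both fitted relative to DMSO.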

Read-out in assay [11]: Interleukin-8 (IL8), CXCL8 (gene 3576)
Nature of the assay: BSK_3C_IL8: BioMAP Diversity Plus: 3C Assay for Interleukin-8 (IL8) Biomarker Activity (AID 2283020). The note with it: primary human endothelial cells (HUVEC); actives raise or lower the signal. In a few lines:
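Using DMSO-treated wells as the baseline, bidirectional curve fitting was applied to ELISA-measured IL-8 from human umbilical vein endothelial cultures sampled 24 h after compound addition.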

Read-out in assay [12]: Monokine induced gamma interferon (MIG), CXCL9 (gene 4283)
Kind of assay: BSK_3C_MIG: BioMAP Diversity Plus: 3C Assay for Monokine induced gamma interferon (MIG) Biomarker Activity (AID 2283021).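 For AC50: MIG protein level measured by immunoassay in the treated endothelial cultures.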 Conditions: primary human endothelial cells (HUVEC); actives raise or lower the signal. The essentials: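 ELISA-measured MIG in dosed HUVEC 3C cultures at 24 h, analysed by bidirectional fitting with DMSO defining baseline activity.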

Assay [13] concerns the target human Vitamin D Receptor (VDR), VDR (gene 7421) (UniProt P11473). Nature of the assay: ATG_VDR_TRANS: Attagene TRANS-FACTORIAL HepG2 Assay for human Vitamin D Receptor (VDR) (AID 2283022; active = hit-call score of the fitted dose curve at least 0.9, where 1 is the maximum). In a few lines:
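Steps: transfect HepG2 with GAL4-UAS-driven reporter constructs; dose compounds 24 h; isolate RNA, reverse-transcribe, PCR-amplify with 6-FAM-labelled primer extension and HpaI digestion; quantify fragments by capillary electrophoresis relative to DMSO.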

Assay [14] can be described thus: BSK_3C_SRB: Viability Assessment in the BioMAP Diversity Plus: 3C Assay (AID 2283023).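 Note: fitted both ways against DMSO so a hit may be signal rise or drop.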 The note with it: primary human endothelial cells (HUVEC). In a few lines:
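Absorbance at 560 nm of sulforhodamine B-stained (0.1%) total protein served as a cytotoxicity readout in human umbilical vein endothelial cells, 24 h after chemical treatment. Signal was fitted bidirectionally relative to DMSO.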

Read-out in assay [15]: Matrix Metallopeptidase 1 (MMP1), MMP1 (gene 4312)
Nature of the assay: BSK_BE3C_MMP1: BioMAP Diversity Plus: BE3C Assay for Matrix Metallopeptidase 1 (MMP1) Biomarker Activity (AID 2283024). The note with it: primary human bronchial epithelial cells; actives raise or lower the signal. The essentials:
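In this multiplexed primary-cell system, human bronchial epithelium received chemicals for 24 h before an ELISA for MMP1. Values reflect bidirectional fits normalised to the DMSO baseline.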

Read-out in assay [16]: Pselectin, SELP (gene 6403)
Nature of the assay: BSK_4H_Pselectin: BioMAP Diversity Plus: 4H Assay for Pselectin Biomarker Activity (AID 2283026). The note with it: primary human endothelial cells (HUVEC); actives raise or lower the signal. In a few lines:
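Bidirectional fits against DMSO gave the endpoint. Cells: primary human umbilical vein endothelium, chemical-treated for 24 h before ELISA detection of P-selectin.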

A short description of assay [17]: BSK_4H_SRB: Viability Assessment in the BioMAP Diversity Plus: 4H Assay (AID 2283027).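 For AC50: curves fitted both ways versus DMSO so AC50 may be loss or gain.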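 Note: cells exposed to compound for 24 h before staining.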 The note with it: primary human endothelial cells (HUVEC). In a few lines:
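Cytotoxicity readout: sulforhodamine B (0.1%) staining of total protein after 10% TCA fixation, measured at 560 nm in human umbilical vein endothelium at 24 h. DMSO set the baseline; fitting was bidirectional.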

Assay [18] in a line: BSK_BE3C_SRB: Viability Assessment in the BioMAP Diversity Plus: BE3C Assay (AID 2283028).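 For AC50: fitted both ways so AC50 may mark signal gain or loss versus DMSO.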 The note with it: primary human bronchial epithelial cells. The essentials:
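Cells (human bronchial epithelial, primary) are treated with chemicals, and after 24 h the parallel cultures are fixed in 10% TCA. These are then stained with 0.1% SRB and read at 560 nm. Gain or loss of signal is fitted relative to DMSO.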

Read-out in assay [19]: Thrombomodulin, THBD (gene 7056)
Kind of assay: BSK_3C_Thrombomodulin: BioMAP Diversity Plus: 3C Assay for Thrombomodulin Biomarker Activity (AID 2283029). The note with it: primary human endothelial cells (HUVEC); actives raise or lower the signal. In a few lines: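 In a multiplexed primary-cell system, human umbilical vein endothelium received chemical and was assayed 24 h later for thrombomodulin by ELISA. Parallel cultures were SRB-stained (0.1% SRB after 10% TCA fixation, read at 560 nm) to flag cytotoxicity.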

A word on the AC50: it is the midpoint of the concentration-response curve, whichever way the signal moves.

Sequence of E-selectin (Homo sapiens) (P16581 whole entry, looked up): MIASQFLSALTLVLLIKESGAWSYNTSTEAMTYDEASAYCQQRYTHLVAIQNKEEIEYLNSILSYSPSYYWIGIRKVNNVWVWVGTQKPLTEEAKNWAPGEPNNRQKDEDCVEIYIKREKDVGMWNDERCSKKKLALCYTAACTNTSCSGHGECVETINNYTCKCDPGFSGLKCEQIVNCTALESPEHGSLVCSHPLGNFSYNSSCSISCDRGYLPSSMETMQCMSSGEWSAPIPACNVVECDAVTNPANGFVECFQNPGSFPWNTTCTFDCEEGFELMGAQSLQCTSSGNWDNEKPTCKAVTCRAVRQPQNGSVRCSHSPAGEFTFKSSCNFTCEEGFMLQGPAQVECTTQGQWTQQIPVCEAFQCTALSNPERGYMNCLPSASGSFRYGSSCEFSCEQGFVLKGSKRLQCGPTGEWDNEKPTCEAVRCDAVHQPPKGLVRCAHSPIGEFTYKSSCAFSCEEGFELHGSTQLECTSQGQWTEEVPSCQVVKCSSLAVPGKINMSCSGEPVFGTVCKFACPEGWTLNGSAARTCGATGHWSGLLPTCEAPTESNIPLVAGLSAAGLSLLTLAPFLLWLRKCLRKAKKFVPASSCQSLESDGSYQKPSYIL
Sequence of human RAR-related Orphan Receptor gamma (RORg), RORC (gene 6097) (P51449 whole entry, looked up, the tested form may be a part): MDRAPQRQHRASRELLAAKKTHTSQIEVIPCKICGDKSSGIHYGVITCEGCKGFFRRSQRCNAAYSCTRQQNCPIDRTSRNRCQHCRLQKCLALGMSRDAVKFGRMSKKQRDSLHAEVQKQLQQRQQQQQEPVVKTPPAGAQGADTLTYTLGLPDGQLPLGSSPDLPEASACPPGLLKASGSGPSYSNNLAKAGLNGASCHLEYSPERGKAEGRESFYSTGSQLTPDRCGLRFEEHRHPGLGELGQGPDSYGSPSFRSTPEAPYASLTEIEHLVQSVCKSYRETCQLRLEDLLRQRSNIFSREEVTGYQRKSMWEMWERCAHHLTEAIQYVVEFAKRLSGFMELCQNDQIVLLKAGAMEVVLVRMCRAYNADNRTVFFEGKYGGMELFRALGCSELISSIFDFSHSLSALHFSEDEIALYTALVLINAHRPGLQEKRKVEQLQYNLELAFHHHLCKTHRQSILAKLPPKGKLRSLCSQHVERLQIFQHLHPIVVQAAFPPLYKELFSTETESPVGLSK
Sequence of Retinoic acid receptor RXR-alpha (Homo sapiens) (P19793 whole entry, looked up, the tested form may be a part): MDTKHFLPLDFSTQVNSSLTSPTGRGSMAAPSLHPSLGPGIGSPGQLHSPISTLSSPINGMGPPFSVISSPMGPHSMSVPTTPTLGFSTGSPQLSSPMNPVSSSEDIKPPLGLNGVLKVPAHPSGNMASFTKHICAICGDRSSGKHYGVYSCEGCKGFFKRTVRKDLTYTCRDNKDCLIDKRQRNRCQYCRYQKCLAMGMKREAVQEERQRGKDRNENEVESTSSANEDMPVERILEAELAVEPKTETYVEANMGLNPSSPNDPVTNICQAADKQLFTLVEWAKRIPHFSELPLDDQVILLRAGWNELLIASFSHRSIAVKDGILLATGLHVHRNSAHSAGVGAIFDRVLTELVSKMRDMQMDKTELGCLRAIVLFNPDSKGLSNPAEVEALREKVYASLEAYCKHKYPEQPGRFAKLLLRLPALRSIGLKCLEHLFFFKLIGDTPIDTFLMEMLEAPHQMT
Sequence of human Vitamin D Receptor (VDR), VDR (gene 7421) (P11473 whole entry, looked up, the tested form may be a part): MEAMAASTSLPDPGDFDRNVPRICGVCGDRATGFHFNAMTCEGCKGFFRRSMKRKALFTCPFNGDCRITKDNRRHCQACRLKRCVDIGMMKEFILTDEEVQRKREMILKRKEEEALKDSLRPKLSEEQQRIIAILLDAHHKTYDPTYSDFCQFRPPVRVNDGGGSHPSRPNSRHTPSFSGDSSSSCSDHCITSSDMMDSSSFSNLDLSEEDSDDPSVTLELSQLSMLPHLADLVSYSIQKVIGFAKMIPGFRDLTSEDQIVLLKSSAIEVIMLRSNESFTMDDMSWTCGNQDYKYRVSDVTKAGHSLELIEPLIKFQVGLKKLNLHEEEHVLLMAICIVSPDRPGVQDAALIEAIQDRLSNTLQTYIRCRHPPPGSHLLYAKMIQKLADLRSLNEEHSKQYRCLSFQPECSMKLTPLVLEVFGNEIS
Sequence of human RAR-related Orphan Receptor beta (RORb), RORB (gene 6096) (Q92753 whole entry, looked up, the tested form may be a part): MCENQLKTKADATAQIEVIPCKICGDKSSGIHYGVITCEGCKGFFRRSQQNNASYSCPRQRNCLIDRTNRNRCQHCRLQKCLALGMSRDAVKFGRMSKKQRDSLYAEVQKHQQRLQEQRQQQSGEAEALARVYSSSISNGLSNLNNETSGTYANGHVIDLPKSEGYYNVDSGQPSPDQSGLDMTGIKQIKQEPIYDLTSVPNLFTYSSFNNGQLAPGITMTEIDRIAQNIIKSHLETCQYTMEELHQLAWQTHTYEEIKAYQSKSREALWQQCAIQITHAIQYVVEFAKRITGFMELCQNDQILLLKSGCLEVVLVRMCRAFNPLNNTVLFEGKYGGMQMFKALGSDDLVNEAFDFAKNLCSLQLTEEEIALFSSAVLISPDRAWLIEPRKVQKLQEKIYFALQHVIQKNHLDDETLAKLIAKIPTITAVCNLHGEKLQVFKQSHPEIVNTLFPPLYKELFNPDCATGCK
Sequence of human Retinoid X Receptor beta (RXRb), RXRB (gene 6257) (P28702 whole entry, looked up, the tested form may be a part): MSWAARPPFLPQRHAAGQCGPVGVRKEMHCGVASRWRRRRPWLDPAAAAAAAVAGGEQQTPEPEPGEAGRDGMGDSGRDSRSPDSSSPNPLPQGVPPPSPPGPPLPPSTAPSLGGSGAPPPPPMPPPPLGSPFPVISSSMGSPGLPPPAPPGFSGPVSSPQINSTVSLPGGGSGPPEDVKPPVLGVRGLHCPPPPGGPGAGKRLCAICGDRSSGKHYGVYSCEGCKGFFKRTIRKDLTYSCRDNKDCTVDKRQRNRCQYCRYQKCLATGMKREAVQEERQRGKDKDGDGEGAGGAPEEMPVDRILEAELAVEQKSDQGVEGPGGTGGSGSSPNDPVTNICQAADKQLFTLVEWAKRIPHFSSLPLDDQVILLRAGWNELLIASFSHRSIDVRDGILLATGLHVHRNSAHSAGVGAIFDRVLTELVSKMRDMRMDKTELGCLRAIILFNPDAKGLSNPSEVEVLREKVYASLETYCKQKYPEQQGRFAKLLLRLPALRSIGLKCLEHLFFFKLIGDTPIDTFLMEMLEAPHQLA

In the case of `Cc1ccc(S(=O)(=O)NCl)cc1`, the molecule was classed as inactive in assay [1], in assay [2], in assay [3] and in [4].

On to `O=C(O)C(F)(F)C(F)(F)C(F)(F)C(F)(F)C(F)(F)C(F)(F)C(F)(F)C(F)(F)Cl`, for which the molecule was classed as inactive in assay [1], in assay [2], in assay [3], in assay [4], in [6] and in [9]. For the same molecule, the outcome in assay [11], in assay [12], in assay [13] and in [16] was inactive. The half-maximal activity concentration (AC50) in assay [5] is 19.9 µM (active) and 20.5 µM (active); in [6] it was 23.8 µM (active); in assay [7], 25.1 µM (active) and 23.6 µM (active); in assay [8] it was 47.5 µM (active) and 30 µM (active); in assay [10], 53.3 µM (active) and 49 µM (active); in assay [11] it was 45.1 µM (active). The half-maximal activity concentration (AC50) in assay [12] is 55.1 µM (active); in assay [14] it was 52.5 µM (active) and 45.1 µM (active); in assay [15], 7.12 µM (active) and 55.3 µM (active); in [17], 49.7 µM (active) and 52.2 µM (active); in [18] it was 41.3 µM (active) and 29.4 µM (active); in assay [19], 48.5 µM (active) and 45.4 µM (active).

Take `O=S(=O)(O)C(F)(F)C(F)(F)C(F)(F)C(F)(F)C(F)(F)C(F)(F)C(F)(F)F`: the call in assay [1], in assay [2], in assay [3], in assay [5], in assay [6] and in assay [7] was inactive. For the same molecule, the outcome in assay [8], in assay [9], in [10], in [12], in assay [14] and in assay [16] was inactive. Besides, the outcome in assay [17], in assay [18] and in assay [19] was inactive. For the same molecule, the AC50 in assay [15] was 8.64 µM (active) and 15.6 µM (active).

In the case of `C=CC(F)(F)C(F)(F)C(F)(F)C(F)(F)C(F)(F)C(F)(F)C(F)(F)C(F)(F)C=C`, the molecule was called inactive in [1], in [2], in [3], in [5], in assay [6] and in assay [7]. Also, the outcome in assay [8], in assay [9], in [10], in assay [12], in assay [14] and in [15] was inactive. In addition, the result in assay [16], in [17], in [18] and in [19] was inactive.

Take `CCN(Cc1cccc(S(=O)(=O)O)c1)c1ccc(C(=C2C=CC(=[N+](CC)Cc3cccc(S(=O)(=O)O)c3)C=C2)c2ccc(O)cc2S(=O)(=O)[O-])cc1`: the outcome in assay [1], in assay [2], in assay [3] and in assay [5] was inactive.

Take `FC(F)(F)C(F)(F)C(F)(F)CI`: the molecule was classed as inactive in assay [1], in assay [2], in assay [5], in assay [4], in assay [6] and in assay [7]. Moreover, the result in assay [8], in assay [9], in [10], in assay [11], in [12] and in assay [13] was inactive. The outcome in assay [14], in assay [15], in assay [16], in [17] and in [19] was inactive.

For the molecule `CC(C)OC(=O)c1ccccc1C(=O)OC(C)C`, the result in [1] and in assay [3] was inactive. In addition, the half-maximal activity concentration (AC50) in assay [5] was 18.9 µM (active).

As to `O=C(O)C(F)(F)C(F)(F)OC(F)(F)F`, the molecule was called inactive in assay [1], in [2], in assay [4], in [6], in assay [7] and in assay [8]. The result in assay [9], in assay [10], in [11], in [12], in assay [14] and in [15] was inactive. Further, the result in assay [16], in [17] and in assay [19] was inactive.
